# According to PubChem BioAssay (NCI):
# Compounds without any hit were thinned out: in the full panel of roughly 83,000, 20% have a hit.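 Results are percent growth after 48 hours of single-concentration exposure. 100 means growth as in untreated cells, lower positive values show inhibition; negative values down to -100 show cell death.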 Activity calls are given as the source filed them. How the source made its calls: active means growth percent below 10; inactive means the rest.
# Tested on: HL-60(TB) leukemia
# Assay: NCI-60 one-dose screen, 48 h (100 = growth as untreated, 0 = no growth, -100 = all killed)
# Conditions: 10 µM unless noted
row,SMILES,growth
1,COc1nc2c(c(=O)n1C)N=C1c3ccccc3C(=O)C1C(c1ccccc1)N2 (stereo not given),112% (inactive)
2,C[N+](C)(C)CC(=O)N/N=C\c1ccco1,53% (inactive)
3,CCN1C(=O)/C(=C/C=C/N(C)c2ccccc2)SC1=S,78.2% (inactive)
4,CC1=C(SCCC(=O)OC(C[Se]C2=C(C)C(=O)c3ccccc3C2=O)C(=O)NCCCCCC(=O)OCc2ccccc2)C(=O)c2ccccc2C1=O (stereo not given),-1.59% (active)
5,Cc1ccc(S(=O)(=O)N/N=C2\CC3CCC2C3)cc1 (stereo not given),98.5% (inactive)
6,CCCCOC(=O)c1ccc(NC(=O)C(C)N2CCOCC2)cc1 (stereo not given),82% (inactive)
7,CC1(C)NC(=O)c2[nH]c3c(Cl)c(Cl)ccc3c2C1C#N (stereo not given),65.4% (inactive)
8,O=C1c2cc3c(cc2-c2c1c1ccc(F)cc1c(=O)n2CCCNCCO)OCO3,-58.1% (active)
9,Oc1ccccc1/C=N/c1ccccn1,102% (inactive)
10,COc1ccccc1Cn1cc2c(c1)-c1oncc1CC2,1.41% (active)
11,CCCN(CCSSCCNc1nc(N(C)O)nc(N(C)O)n1)c1nc(N(C)O)nc(N(C)O)n1,88% (inactive)
12,O=C(O)C(SC(C(=O)O)c1ccccc1)c1ccccc1 (stereo not given),95% (inactive)
13,CNC(=O)c1nn(C)c2c1C(C)(C)Cc1cnc(Nc3ccc(N4CCN(C)CC4)cc3)nc1-2,-27% (active)
14,CCOC(=O)C1=C(C)N=C2SC=C(c3ccc(F)cc3)N2[C@H]1c1cn(-c2ccccc2)nc1-c1ccc(Cl)cc1,88.3% (inactive)
15,[2H]c1nc(=Nc2cc(NC(=O)C=C)c(N(C)CCN(C)C)cc2OC)[nH]c(-c2cn(C([2H])([2H])[2H])c3ccccc23)c1[2H],-37.8% (active)
16,CC(C)=CCc1cc(O)cc2c1OC(C=C(C)C)C1=C2C(=O)C2=C(C1=O)S(=O)(=O)CCN2 (stereo not given),-31.5% (active)
17,C/C(O)=C(/C=N/C(=S)Nc1ccccc1)C(=O)Nc1ccccc1C,94.7% (inactive)
18,C[C@]12CC[C@@H]3c4cc(O)c(O)cc4CC[C@H]3[C@@H]1CC[C@@H]2O,4.62% (active)
19,COc1ccc(C2C=C(c3ccc(OC)c(OC)c3)N=C3SC=CN32)c(Br)c1 (stereo not given),57.6% (inactive)
20,COC(=O)c1c(C)nc(C)c2c1C(=O)C(Br)=C(NCCN1CCOCC1)C2=O,61.9% (inactive)

row,SMILES,growth
1,C/C(=C(\c1ccc(OCCN2CCCCCC2)cc1)c1ccc(OC(=O)c2ccccc2)cc1)c1ccc(Cl)cc1,13.8% (inactive)
2,COc1cc2oc3cc(C)oc(=O)c3c2cc1OC,80.3% (inactive)
3,CC1(C)C(N(O)C(=O)Nc2ccc(Cl)cc2)N(c2ccc(Cl)cc2)C(=O)N1CC(=O)N/N=C/C=C/c1ccc([N+](=O)[O-])o1 (stereo not given),-36% (active)
4,CC(=O)c1c(C)nc(SCC(=O)Nc2cccc(O)c2)n1-c1ccc(Cl)cc1,88.3% (inactive)
5,CN(C)c1ccc(C2Nc3ccccc3-n3cccc32)cc1 (stereo not given),123% (inactive)
6,C(=N\Nc1ncc(-c2cc3cc4c(cc3o2)OCO4)s1)/c1ccco1,16.2% (inactive)
7,COc1ccccc1/C=C(/C(=O)c1ccccc1)c1ccccc1,71.8% (inactive)
8,CC(C)C1=NOC(=O)C1=Cc1cn(-c2ccccc2)nc1-c1ccc(F)cc1,-34.9% (active)
9,COc1ccc(C(c2cc(OC)c(OC)c(OC)c2)N2CCN(Cc3ccccc3)CC2)cc1 (stereo not given),23% (inactive)
10,O=C(Nc1cccc(NC(=O)C2CCCCC2)c1)c1ccccn1,95.4% (inactive)
11,COc1ccc(/C(C)=C(\c2ccc(Cl)cc2)c2ccc(OCCN3CCCC3)cc2)cc1F,0.205% (active)
12,O=C(O)[C@@H](Cc1ccc2ccccc2c1)NC(=O)n1c2ccccc2c2ccccc21,6.8% (active)
13,COc1ccc(-c2nc3sccn3c2-c2ccnc(NCCCNS(=O)(=O)c3ccc(C)cc3)n2)cc1,0.661% (active)
14,CCCCCCCCCCCCCCCCS(=O)(=O)Nc1cc(C(=O)NN)cc(C(=O)NN)c1,35.8% (inactive)
15,COCCn1cc(-c2csc(-c3cn(C)c4ccc(F)cc34)n2)c2cccnc21,84.7% (inactive)
16,Cc1[nH]n(C(N)=S)c(=O)c1N=Nc1ccc(S(=O)(=O)Nc2ccncn2)cc1,103% (inactive)
17,Cc1ccc(C2CC(c3cccc(Nc4ccncc4)c3)=NN2c2ccc(Cl)cc2)cc1 (stereo not given),-55.6% (active)
18,Nc1ccc(-c2ccc(N)c(S(=O)(=O)O)c2)cc1S(=O)(=O)O,91.4% (inactive)
19,CN(C)c1ccc(O)c2c1CC1CC3C(N(C)C)C(=O)C(C(N)=O)=C(O)C3(O)C(=O)C1=C2O (stereo not given),51.3% (inactive)
20,C#CCNC(=O)CC[C@@H](C)[C@H]1CC[C@H]2[C@@H]3CC[C@@H]4CC(=O)CC[C@]4(C)[C@H]3CC[C@]12C,-30% [100 µM] (active)
